PubChem BioAssay AID1159580 (chemical genetic matrix, 2015)
Out of some 5,500 compounds screened, about 2,000 (36%) were called active. Inconclusive results (about 18%) are left out. No stated cut-off is given here; in the data, active means normalized growth mostly below about 0.91 (no sharp cut-off); inconclusive means no clear call, values can overlap the other calls; inactive means mostly above about 0.92. The list shows a part of the results.

Assay: chemical genetic growth profiling, strain panel (AID 1159580);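 further: tested at 20 µM; growth read once vehicle control cultures reached saturation at 30 °C; 1 = growth at the plate median or of vehicle wells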
Details: growth OD
[1] = S. cerevisiae deletion strains, locus YGR229C, strain SMI1, stronger effect = lower value
[2] = S. cerevisiae deletion strains, locus YMR307W, strain GAS1, stronger effect = lower value
[3] = S. cerevisiae deletion strains, locus YNL153C, strain GIM3, stronger effect = lower value
[4] = S. cerevisiae deletion strains, locus YPL055C, strain LGE1, stronger effect = lower value
[5] = S. cerevisiae deletion strains, locus YPL241C, strain CIN2, stronger effect = lower value

Measured: normalized growth

CCOC(=O)N=Nc1c(O)[nH]c2ccc(F)cc12
inactive: S. cerevisiae deletion strains, locus YAL013W, strain DEP1, stronger effect = lower value 1.01 | S. cerevisiae deletion strains, locus YBR229C, strain ROT2, stronger effect = lower value 1.01 | S. cerevisiae deletion strains, locus YDL101C, strain DUN1, stronger effect = lower value 1.01 | S. cerevisiae deletion strains, locus YDR150W, strain NUM1, stronger effect = lower value 1 | S. cerevisiae deletion strains, locus YEL061C, strain CIN8, stronger effect = lower value 1.02 | S. cerevisiae deletion strains, locus YGR078C, strain PAC10, stronger effect = lower value 1 | [1] 1 | S. cerevisiae deletion strains, locus YHR030C, strain SLT2, stronger effect = lower value 1.06 | S. cerevisiae deletion strains, locus YHR087W, strain rtc3, stronger effect = lower value 1.03 | S. cerevisiae deletion strains, locus YJR043C, strain POL32, stronger effect = lower value 1 | S. cerevisiae deletion strains, locus YJR075W, strain HOC1, stronger effect = lower value 1.02 | S. cerevisiae deletion strains, locus YKL190W, strain CNB1, stronger effect = lower value 1.01 | S. cerevisiae deletion strains, locus YLR039C, strain RIC1, stronger effect = lower value 1.02 | S. cerevisiae deletion strains, locus YLR058C, strain SHM2 (second series), stronger effect = lower value 0.997 | S. cerevisiae deletion strains, locus YLR085C, strain ARP6, stronger effect = lower value 1.01 | S. cerevisiae deletion strains, locus YLR262C, strain YPT6, stronger effect = lower value 1.01 | S. cerevisiae deletion strains, locus YML094W, strain GIM5, stronger effect = lower value 1.05 | S. cerevisiae deletion strains, locus YMR219W, strain ESC1, stronger effect = lower value 0.999 | S. cerevisiae deletion strains, locus YMR263W, strain SAP30, stronger effect = lower value 0.976 | [2] 0.933 | S. cerevisiae deletion strains, locus YNL128W, strain TEP1, stronger effect = lower value 1.02 | [3] 1 | S. cerevisiae deletion strains, locus YNL298W, strain CLA4 (second series), stronger effect = lower value 0.998 | S. cerevisiae deletion strains, locus YNL322C, strain KRE1, stronger effect = lower value 1.02 | S. cerevisiae deletion strains, locus YNR030W, strain Alg12, stronger effect = lower value 1.01 | S. cerevisiae deletion strains, locus YOL006C, strain TOP1, stronger effect = lower value 1.03 | [4] 1.04 | [5] 0.889 | S. cerevisiae deletion strains, locus YPR135W, strain CTF4, stronger effect = lower value 1.08 | S. cerevisiae strains, strain wild type, stronger effect = lower value 1

CCCCCCCC/C=C\CCCCCCCC(=O)NCCc1ccc(O)c(O)c1
active: [1] 0.811 | [3] 0.811
inactive: S. cerevisiae deletion strains, locus YAL040C, strain CLN3, stronger effect = lower value 1.01 | S. cerevisiae deletion strains, locus YCL061C, strain MRC1 (second series), stronger effect = lower value 0.987 | S. cerevisiae deletion strains, locus YDR363W, strain ESC2, stronger effect = lower value 0.981 | S. cerevisiae deletion strains, locus YER002W, strain NOP16, stronger effect = lower value 1 | [2] 0.987 | S. cerevisiae deletion strains, locus YNL175C, strain NOP13, stronger effect = lower value 0.999 | S. cerevisiae deletion strains, locus YNL197C, strain WHI3, stronger effect = lower value 0.987 | S. cerevisiae deletion strains, locus YNL224C, strain SQS1, stronger effect = lower value 1.02 | S. cerevisiae deletion strains, locus YOR083W, strain WHI5 (second series), stronger effect = lower value 0.876 | [4] 1 | [5] 0.993
